From PubChem BioAssay
D1 agonist: agonists of human D1 dopamine receptor; HEK293 T-REx D1 cells, calcium flux, agonist mode; P21728; actives 1% (n = 360,000); activation, % at 2 µM; AID 504660
Target sequence (P21728 whole entry, looked up): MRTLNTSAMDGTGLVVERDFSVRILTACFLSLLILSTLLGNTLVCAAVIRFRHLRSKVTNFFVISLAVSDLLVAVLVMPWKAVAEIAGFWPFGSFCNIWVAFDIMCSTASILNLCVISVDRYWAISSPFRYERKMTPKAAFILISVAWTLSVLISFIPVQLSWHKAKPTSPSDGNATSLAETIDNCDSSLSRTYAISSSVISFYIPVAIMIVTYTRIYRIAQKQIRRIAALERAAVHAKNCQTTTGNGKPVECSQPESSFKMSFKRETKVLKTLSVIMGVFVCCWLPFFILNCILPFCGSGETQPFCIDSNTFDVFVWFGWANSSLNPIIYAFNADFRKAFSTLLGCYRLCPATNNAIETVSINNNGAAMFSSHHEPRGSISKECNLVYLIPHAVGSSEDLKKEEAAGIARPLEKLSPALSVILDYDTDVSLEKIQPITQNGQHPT
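Agonism was scored from calcium flux recorded over 180 s (1 read/s) after pintool compound addition, following a 10-cycle baseline. Cells were inducible force-coupled HEK293 TREx D1, plated overnight at 30 C and loaded with no-wash calcium dye.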
D1 PAM: potentiators of human D1 dopamine receptor; actives 0.036% (n = 360,000); potentiation, % at 10 µM; P21728; HEK293 TREx D1 cells, calcium flux, dopamine EC20 potentiation; in the data active = potentiation above about 30%
TRHR agonist: TRH receptor (human) agonism; AID 493084; P34981; activation, % at 2 µM; TRHR cells, calcium flux fluo-8, FDSS agonist mode; actives 0.18% (n = 360,000)
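Steps: seed TRHR cells overnight; add fluo-8 no-wash Ca dye, RT 30 min–1.5 h; record 10 s baseline; pin-transfer compounds; monitor fluorescence 1 cycle/s for the agonist window. Calcium increases flag candidate agonists.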
D1 antag: blocks dopamine activation of the human D1 receptor; P21728; HEK293 TREx D1 cells, calcium flux, dopamine EC80; active compounds read low; activity change, negative = inhibition, % at 10 µM; actives 3.2% (n = 360,000); in the data active = activity change below about -30%
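Compound effects on dopamine-evoked calcium signalling were measured in tetracycline-induced HEK293 Trex D1 cells. Dopamine at EC80 followed a 180 s compound pre-read, and fluorescence was tracked kinetically for 180 s more.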
TRHR enhancer: allosteric enhancers of human TRH receptor | actives 0.66% (n = 360,000) | TRHR cells, fluo-8 calcium fluorescence, EC20 TRH enhancement | AID 493056 | enhancement, % at 2 µM | P34981; in the data active = enhancement above about 30%
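Enhancer read-out: after compound pinning and an initial kinetic agonist-mode read, an EC20 of TRH (10 nM final) was injected and fluo-8 calcium signal (Ex 480/Em 530) followed at 1 s/cycle for 100 cycles in TRHR-expressing cells.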
Hits are given with their value; n = inactive; x = no result given. A selection: hits, their analogues and other compounds. The true share with any hit is near 4.7%. Rule as the data show it, unless noted: active = activation above about 30%; inactive = the rest.

SMILES	D1 agonist	D1 PAM	TRHR agonist	D1 antag	TRHR enhancer
CC(C)(C)c1ccc(OCCNCc2ccccc2)cc1	43	n	n	n	n
COc1ccc(NC(=O)C2CCCN(C(=O)c3cnn(-c4ccccc4)c3-n3cccc3)C2)cc1 (stereo unspecified)	n	n	n	n	n
Cc1cccc(CNC(=O)Cn2c(-c3cccs3)cc3ccccc32)c1	n	n	n	n	n
CCOC(=O)C1=C(C)N=c2s/c(=C/c3ccc(OCC(=O)O)cc3)c(=O)n2C1c1ccc(SC)cc1 (stereo unspecified)	30	n	n	n	n
Cc1ccc(C)c(NC(=O)CSc2cccc3cccnc23)c1	n	n	n	n	n
CCC1Oc2ccccc2N(CC(=O)NC2CC2)C1=O (stereo unspecified)	n	n	n	n	n
CCCCNC(=O)CCc1c(C)nc2cc(-c3ccccc3)nn2c1C	n	n	n	n	n
COc1cc2[nH]c(C(=O)N3CCc4ccccc4C3)cc2c(OC)c1OC	n	n	n	n	n
COCCNC(=O)Cn1ncc2c(C)n(Cc3ccc(C)cc3)c(C)c2c1=O	n	n	n	n	n
O=c1c2cc(F)ccc2sn1-c1ccccc1	39	n	n	n	n
CN(C(=O)CC1C(=O)NCCN1Cc1ccc(F)cc1)C1CCOCC1 (stereo unspecified)	n	n	n	n	n
CC(C)n1nc(C(=O)Nc2ccc3c(c2)OCO3)c2ccccc2c1=O	n	x	n	-32	n
CC(C)(C)c1ccc(OCC(=O)NC(Cc2c[nH]c3ccccc23)C(=O)O)cc1 (stereo unspecified)	49	n	n	n	n
CC(=O)c1ccc(NC(=O)c2cc(-c3ccc(C)s3)nc3ccccc23)cc1	n	n	n	n	n
Cc1cc(-c2ccc(C)c(S(=O)(=O)Nc3cccc(CN4CCCC4)c3)c2)on1	n	n	n	-61	n
COc1ccc(N2CCN(C(=O)CCc3c(C)nc4cc(-c5cccc(F)c5)nn4c3C)CC2)cc1	n	n	n	n	37
COc1nnc(-c2ccc(N3CCOCC3)c(NC(=O)c3ccccc3)c2)c2ccccc12	n	n	n	n	n
CCOC(=O)C1=C(COC(=O)/C=C/c2ccc(OC)c(OC)c2)NC(=O)NC1C (stereo unspecified)	n	n	n	n	n
N#CC1=C(N)SC(N)=C(C#N)C1Cc1ccccc1	n	n	n	n	n
CCCc1nnc(NC(=O)c2cc3ccccc3o2)s1	n	n	n	-53	n
Cc1cc(C)cc(OCC(=O)Nc2ccc3c(c2)C(=O)c2ccccc2C3=O)c1	n	n	n	n	n
c1ccc(C2=NNC(c3ccco3)=Nc3ccccc32)cc1	n	n	n	-32.2	n
CCc1ccc(-c2nc(SCC(=O)N(CC)C3CCS(=O)(=O)C3)n[nH]2)cc1 (stereo unspecified)	n	n	n	n	n
COc1cc(-c2nnc(-c3ccc(S(=O)(=O)c4ccccc4)cc3)o2)cc(OC)c1OC	n	n	n	-31	n
O=C(c1ccco1)[C@@H]1[C@@H]2C(=O)N(c3ccc(F)cc3)C(=O)[C@@H]2C2c3ccccc3C=CN21 (stereo partly specified)	n	n	n	n	n
SMILES	D1 agonist	D1 PAM	TRHR agonist	D1 antag	TRHR enhancer
COc1ccc(CCNC(=O)c2nc(SCc3ccccc3F)ncc2Cl)cc1OC	33	n	n	n	n
COc1ccc(CC(=O)N2CCN(S(=O)(=O)c3cc(Cl)ccc3Cl)CC2)cc1	n	n	n	n	n
COc1ccc(NC(=O)c2cccc([N+](=O)[O-])c2)cc1	n	n	n	n	n
Cc1cc(C)c(NC(=O)Cn2c([N+](=O)[O-])cnc2C)c(C)c1	n	n	n	-46	n
Cc1cc(C)c(NC(=O)C2CCN(c3nn4c(=O)cc(C)nc4s3)CC2)c(C)c1	n	n	n	n	n
CCn1c(Cl)c(C=O)s/c1=N\S(=O)(=O)c1ccccc1	n	n	n	-38	n
O=C(NCCn1cc(SCc2ccc(F)cc2)c2ccccc21)c1cccs1	n	n	n	n	n
COc1ccc(C(=O)NCC(c2cccnc2)N2CCN(c3ccc(F)cc3)CC2)cc1 (stereo unspecified)	n	n	n	n	n
